The record followed here is PubChem BioAssay (EPA / NIEHS).

Active and inactive are the calls of the source. The calls were made as follows: active = hit-call score of the fitted dose curve at least 0.9, where 1 is the maximum; inactive = score below 0.9.

Usually AC50 stands for the concentration giving half of the maximal activity seen.

A short description of assay [1]: ATG_GRE_CIS: Attagene CIS-FACTORIAL HepG2 Assay for human Glucocorticoid Response Elements (GRE) (AID 2282947). Particulars: HepG2 GRE cis-reporter, Attagene multiplex mRNA; actives raise or lower the signal. The gist of the method:
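Cells (HepG2) bearing transfected cis-promoter reporter transcription units were treated with chemical for 24 hours. Reporter mRNA was measured via RT-PCR with capillary electrophoresis, and activity was fitted in both directions relative to DMSO.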

Assay [2] is described as follows: ATG_ISRE_CIS: Attagene CIS-FACTORIAL HepG2 Assay for human Interferon Regulatory Factor 1 (IRF1) binding to an Interferon-Stimulated Response Element (ISRE) (AID 2282948). Particulars: HepG2 ISRE cis-reporter (Attagene), mRNA transcription readout; actives raise or lower the signal. The procedure, abridged:
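Endogenous transcription factor activity read as reporter transcript abundance via RT-PCR and capillary electrophoresis. HepG2 cells transiently transfected, 24 h chemical exposure. Gain or loss fitted against DMSO baseline.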

The nature of assay [3]: ATG_M_32_CIS: Attagene CIS-FACTORIAL HepG2 Assay for M32 Transcription Factor (Internal Marker) (AID 2282949).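 Also: background control marker of the multiplexed CIS panel rather than a real target.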 Particulars: HepG2 Attagene cis-factorial M32 reporter, mRNA; actives raise or lower the signal. The procedure, abridged:
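HepG2 transfectants (cis-regulated reporter transcription units) dosed 24 h. Reporter mRNA by RT-PCR plus CE, analysed as gain or loss relative to DMSO.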

Assay [4] in a line: ATG_M_06_CIS: Attagene CIS-FACTORIAL HepG2 Assay for M06 Transcription Factor (Internal Marker) (AID 2282950). Particulars: HepG2 Attagene CIS-FACTORIAL M06 internal marker reporter; actives raise or lower the signal. The gist of the method: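 Steps: transfect HepG2 with multiplexed cis-element reporter constructs; dose chemical 24 h; extract RNA with DNase treatment; reverse-transcribe, PCR-amplify, 6-FAM label, HpaI digest; separate fragments by capillary electrophoresis. Activity fitted both directions versus DMSO.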

Assay [5] addresses Hypoxia-inducible factor 1-alpha (Homo sapiens) (UniProt Q16665). In words: ATG_HIF1a_CIS: Attagene CIS-FACTORIAL HepG2 Assay for human Hypoxia Inducible Factor 1 (HIF1A) (AID 2282951). Particulars: HepG2 Attagene cis-factorial HIF1a reporter transcription; actives raise or lower the signal. The gist of the method: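 HepG2, transient cis-reporter library, 24 h dosing. RNA → RT (oligo dT) → PCR → 6-FAM primer extension → HpaI → CE. Bidirectional curve fit vs DMSO.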

The target in assay [6] is Heat shock factor protein 1 (Homo sapiens) (UniProt Q00613). The assay can be described thus: ATG_HSE_CIS: Attagene CIS-FACTORIAL HepG2 Assay for human Heat Shock Transcription Factor 1 (HSE) (AID 2282953). Particulars: HepG2 HSE cis-reporter, Attagene RNA transcription; actives raise or lower the signal. The gist of the method: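 Cells were transfected with cis-element-driven reporter constructs, dosed for 24 h, then total RNA was reverse-transcribed and reporter cDNA amplified, FAM-labelled and digested with HpaI. Fragments were resolved by capillary electrophoresis; gain or loss was fitted against DMSO.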

A short description of assay [7]: ATG_MRE_CIS: Attagene CIS-FACTORIAL HepG2 Assay for human Metal Responsive Element (MRE) (AID 2282954). Particulars: HepG2 MRE cis-reporter transcription, Attagene multiplex; actives raise or lower the signal. The procedure, abridged: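 Cells were transfected with cis-promoter reporter transcription units, then dosed for 24 h. RNA was reverse-transcribed, amplified, fluorescently labelled and resolved by capillary electrophoresis, and activity was fitted in both directions relative to DMSO.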

Assay [8] is described as follows: ATG_PXRE_CIS: Attagene CIS-FACTORIAL HepG2 Assay for human Pregnane X Receptor Element (PXRE) (AID 2282957). Particulars: HepG2 Attagene CIS-FACTORIAL PXRE reporter, mRNA; actives raise or lower the signal. The procedure, abridged:
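Endogenous transcription factor activity in HepG2 was gauged through induction of reporter mRNA driven by a cis-regulating promoter element, sampled 24 h post-treatment. Activity was fitted in both directions against DMSO negative control.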

Assay [9] is described as follows: ATG_PPRE_CIS: Attagene CIS-FACTORIAL HepG2 Assay for human Peroxisome Proliferator-activated Response Element (PPRE) (AID 2282958). Particulars: HepG2 PPRE cis-element reporter, Attagene transcription factor profiling; actives raise or lower the signal. The procedure, abridged: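 Transcript-level reporter induction in transfected HepG2 cells after 24 h chemical exposure, quantified by fluorescence from RT-PCR products separated by capillary electrophoresis.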

The nature of assay [10]: ATG_RORE_CIS: Attagene CIS-FACTORIAL HepG2 Assay for human RAR-related Orphan Receptor Element (RORE) (AID 2282959). Particulars: HepG2 Attagene cis-factorial RORE reporter, mRNA; actives raise or lower the signal. The gist of the method:
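Multiplexed reporter assay measuring mRNA induction from a cis promoter element in transiently transfected HepG2 cells after 24 h treatment. Detection via RT-PCR and capillary electrophoresis fluorescence; DMSO serves as baseline.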

Assay [11] can be described thus: ATG_Sox_CIS: Attagene CIS-FACTORIAL HepG2 Assay for human SRY-box transcription factor (SOX) (AID 2282960). Particulars: HepG2 Attagene cis-factorial SOX reporter, mRNA; actives raise or lower the signal. The procedure, abridged: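 Cells were transfected with reporter constructs under cis-regulatory promoters, then exposed to chemicals for 24 h. Reporter transcripts were quantified by fluorescence after RT-PCR and capillary electrophoresis; activity was fitted in both directions against DMSO.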

The target of assay [12] is Transcription factor Sp1 (Homo sapiens) (UniProt P08047). The assay can be described thus: ATG_Sp1_CIS: Attagene CIS-FACTORIAL HepG2 Assay for human Specificity Protein 1 (Sp1) (AID 2282961). Particulars: HepG2 Sp1 cis-reporter transcription, actives raise or lower the signal. The procedure, abridged:
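Measures mRNA induction of an Sp1-linked reporter in HepG2 cells 24 h post-dosing. Multiplexed reporters read by RT-PCR and capillary electrophoresis; DMSO serves as negative control and baseline.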

Assay [13] can be described thus: ATG_SREBP_CIS: Attagene CIS-FACTORIAL HepG2 Assay for human Sterol Regulatory Element Binding (SREBP) (AID 2282962). Particulars: HepG2 Attagene cis-factorial SREBP reporter, mRNA; actives raise or lower the signal. The procedure, abridged: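 Endogenous SREBP activity read as cis-element-driven reporter transcript in transiently transfected HepG2, 24 h post-dosing; quantified via RT-PCR plus capillary electrophoresis of fluorescent fragments. Gain or loss of signal fitted relative to DMSO baseline.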

In assay [14] the target is Signal transducer and activator of transcription 3 (Homo sapiens) (UniProt P40763). In words: ATG_STAT3_CIS: Attagene CIS-FACTORIAL HepG2 Assay for human Signal Transducer and Activator of Transcription 3 (STAT3) (AID 2282963). Particulars: HepG2, Attagene cis-factorial STAT3 reporter transcription; actives raise or lower the signal. The gist of the method: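 HepG2, MRTU-transfected, 24 h dosing. RNA → RT → PCR → FAM label → HpaI → CE. Bidirectional fit vs DMSO.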

Assay [15] can be described thus: ATG_TA_CIS: Attagene CIS-FACTORIAL HepG2 Assay for human TA Basal Promoter (AID 2282964). Particulars: HepG2 Attagene CIS-factorial TA basal promoter reporter; actives raise or lower the signal. The gist of the method:
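Steps: transfect HepG2 with MRTUs; dose 24 h; isolate RNA, DNase-treat, reverse-transcribe; PCR and FAM-label reporter cDNA; digest with HpaI 2h at 37 C; run capillary electrophoresis. Activity fitted both directions against DMSO.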

Assay [16] in a line: ATG_TCF_b_cat_CIS: Attagene CIS-FACTORIAL HepG2 Assay for human T-Cell-Factor with beta-catenin (TCF/b-cat) (AID 2282965). Particulars: HepG2 TCF/beta-catenin cis-reporter transcription, actives raise or lower the signal. The gist of the method:
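Using capillary electrophoresis as the read-out, labelled reporter cDNA fragments from transiently transfected HepG2 were sized and quantified. Exposure lasted 24 hours; activity in either direction was referenced to DMSO.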

Assay [17] addresses Hepatocyte nuclear factor 6 (Homo sapiens) (UniProt Q9UBC0). The assay can be described thus: ATG_HNF6_CIS: Attagene CIS-FACTORIAL HepG2 Assay for human Hepatocyte Nuclear Factor 6 (HNF6) (AID 2282952). Particulars: HepG2 Attagene cis-factorial HNF6 reporter transcription; actives raise or lower the signal. The gist of the method: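 Endogenous transcription factor activity in human HepG2 liver cells was captured through cis-regulated reporter constructs. After 24 h treatment, reporter mRNA was measured by RT-PCR with capillary electrophoresis, and activity was fitted in both directions relative to DMSO.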

Assay [18] in a line: ATG_PBREM_CIS: Attagene CIS-FACTORIAL HepG2 Assay for human Phenobarbital-responsive Enhancer Module (PBREM) (AID 2282955). Particulars: HepG2 PBREM cis-reporter, Attagene multiplexed transcription; actives raise or lower the signal. The procedure, abridged:
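HepG2, transient MRTU transfection, 24 h dosing; RNA → oligo(dT) RT → PCR → 6-FAM extension → HpaI → CE. Bidirectional fit vs DMSO.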

The target in assay [19] is Paired box protein Pax-6 (Homo sapiens) (UniProt P26367). The assay can be described thus: ATG_Pax6_CIS: Attagene CIS-FACTORIAL HepG2 Assay for human Paired Box 6 (PAX6) (AID 2282956). Particulars: HepG2 CIS-FACTORIAL PAX6 reporter transcription, RNA readout; actives raise or lower the signal. The procedure, abridged:
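Read-out is reporter transcript level, measured by RT-PCR with fluorescent primer extension and capillary electrophoresis after 24 h dosing of transfected HepG2 cells. Activity in either direction fitted relative to DMSO control.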

Chain of Hepatocyte nuclear factor 6 (Homo sapiens) (Q9UBC0 whole entry, looked up): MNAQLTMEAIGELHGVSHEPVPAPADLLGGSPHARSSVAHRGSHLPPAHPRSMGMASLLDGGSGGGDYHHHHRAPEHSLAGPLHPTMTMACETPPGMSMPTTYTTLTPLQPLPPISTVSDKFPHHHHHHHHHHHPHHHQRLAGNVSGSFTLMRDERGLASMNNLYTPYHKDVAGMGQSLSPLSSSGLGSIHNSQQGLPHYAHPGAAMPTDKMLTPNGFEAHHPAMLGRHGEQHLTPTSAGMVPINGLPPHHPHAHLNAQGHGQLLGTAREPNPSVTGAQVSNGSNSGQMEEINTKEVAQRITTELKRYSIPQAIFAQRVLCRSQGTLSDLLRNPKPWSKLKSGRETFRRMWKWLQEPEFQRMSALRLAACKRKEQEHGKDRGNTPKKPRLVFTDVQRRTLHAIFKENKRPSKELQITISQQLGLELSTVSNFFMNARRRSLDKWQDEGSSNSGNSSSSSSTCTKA
Chain of Signal transducer and activator of transcription 3 (Homo sapiens) (P40763 whole entry, looked up): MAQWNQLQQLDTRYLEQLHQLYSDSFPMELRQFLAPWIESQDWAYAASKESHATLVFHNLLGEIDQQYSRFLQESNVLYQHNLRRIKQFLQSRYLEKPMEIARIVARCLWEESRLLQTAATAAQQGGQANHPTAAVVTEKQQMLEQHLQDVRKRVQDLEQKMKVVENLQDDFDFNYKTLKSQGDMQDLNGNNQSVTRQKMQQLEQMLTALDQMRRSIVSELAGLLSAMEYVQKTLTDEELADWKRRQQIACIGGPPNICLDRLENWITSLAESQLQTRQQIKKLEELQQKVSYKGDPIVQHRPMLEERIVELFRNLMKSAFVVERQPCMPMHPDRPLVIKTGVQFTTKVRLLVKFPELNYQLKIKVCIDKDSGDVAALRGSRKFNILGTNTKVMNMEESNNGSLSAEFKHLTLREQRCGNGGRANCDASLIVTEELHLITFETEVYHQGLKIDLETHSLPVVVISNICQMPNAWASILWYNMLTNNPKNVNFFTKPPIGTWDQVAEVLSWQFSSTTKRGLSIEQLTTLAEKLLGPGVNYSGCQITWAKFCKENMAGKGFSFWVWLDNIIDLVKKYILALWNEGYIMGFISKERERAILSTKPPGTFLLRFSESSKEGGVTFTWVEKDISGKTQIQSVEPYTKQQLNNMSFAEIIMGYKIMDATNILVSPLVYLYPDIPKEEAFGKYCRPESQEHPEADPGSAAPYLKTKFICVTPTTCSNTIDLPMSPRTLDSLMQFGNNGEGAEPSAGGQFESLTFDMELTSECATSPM
Chain of Transcription factor Sp1 (Homo sapiens) (P08047 whole entry, looked up): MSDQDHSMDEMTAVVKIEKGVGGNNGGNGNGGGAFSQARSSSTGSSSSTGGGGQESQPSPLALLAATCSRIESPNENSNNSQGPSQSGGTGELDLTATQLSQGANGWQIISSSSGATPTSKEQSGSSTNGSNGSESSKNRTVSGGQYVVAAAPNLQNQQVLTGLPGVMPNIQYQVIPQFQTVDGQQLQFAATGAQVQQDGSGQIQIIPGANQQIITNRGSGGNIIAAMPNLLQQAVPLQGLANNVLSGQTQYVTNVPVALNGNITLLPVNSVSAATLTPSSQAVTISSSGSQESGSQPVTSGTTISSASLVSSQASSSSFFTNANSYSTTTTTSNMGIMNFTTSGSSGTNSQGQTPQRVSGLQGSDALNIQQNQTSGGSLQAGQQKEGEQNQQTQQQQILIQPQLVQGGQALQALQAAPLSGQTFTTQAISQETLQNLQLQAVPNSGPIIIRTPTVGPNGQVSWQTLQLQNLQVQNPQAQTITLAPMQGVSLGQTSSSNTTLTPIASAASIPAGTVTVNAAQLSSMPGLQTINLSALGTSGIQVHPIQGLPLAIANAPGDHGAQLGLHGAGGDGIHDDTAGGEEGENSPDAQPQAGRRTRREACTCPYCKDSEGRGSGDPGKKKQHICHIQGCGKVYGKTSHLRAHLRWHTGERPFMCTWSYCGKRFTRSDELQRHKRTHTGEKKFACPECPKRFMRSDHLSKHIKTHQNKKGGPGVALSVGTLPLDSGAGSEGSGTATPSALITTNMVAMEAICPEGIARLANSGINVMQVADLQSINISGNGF
Chain of Heat shock factor protein 1 (Homo sapiens) (Q00613 whole entry, looked up, the tested form may be a part): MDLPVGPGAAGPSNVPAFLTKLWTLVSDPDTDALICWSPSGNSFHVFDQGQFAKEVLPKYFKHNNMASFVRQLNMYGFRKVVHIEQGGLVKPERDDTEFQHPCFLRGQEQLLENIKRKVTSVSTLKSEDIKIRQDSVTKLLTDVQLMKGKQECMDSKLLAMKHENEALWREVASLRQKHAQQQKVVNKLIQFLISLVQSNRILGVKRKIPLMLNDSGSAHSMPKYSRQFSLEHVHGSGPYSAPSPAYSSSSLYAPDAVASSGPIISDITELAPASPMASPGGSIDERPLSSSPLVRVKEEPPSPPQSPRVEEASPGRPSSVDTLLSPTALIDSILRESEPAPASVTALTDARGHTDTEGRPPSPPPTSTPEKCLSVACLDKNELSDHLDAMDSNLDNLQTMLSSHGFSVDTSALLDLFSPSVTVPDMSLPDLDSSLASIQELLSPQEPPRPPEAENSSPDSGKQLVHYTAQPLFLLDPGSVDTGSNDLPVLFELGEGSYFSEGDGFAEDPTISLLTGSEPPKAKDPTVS
Chain of Paired box protein Pax-6 (Homo sapiens) (P26367 whole entry, looked up): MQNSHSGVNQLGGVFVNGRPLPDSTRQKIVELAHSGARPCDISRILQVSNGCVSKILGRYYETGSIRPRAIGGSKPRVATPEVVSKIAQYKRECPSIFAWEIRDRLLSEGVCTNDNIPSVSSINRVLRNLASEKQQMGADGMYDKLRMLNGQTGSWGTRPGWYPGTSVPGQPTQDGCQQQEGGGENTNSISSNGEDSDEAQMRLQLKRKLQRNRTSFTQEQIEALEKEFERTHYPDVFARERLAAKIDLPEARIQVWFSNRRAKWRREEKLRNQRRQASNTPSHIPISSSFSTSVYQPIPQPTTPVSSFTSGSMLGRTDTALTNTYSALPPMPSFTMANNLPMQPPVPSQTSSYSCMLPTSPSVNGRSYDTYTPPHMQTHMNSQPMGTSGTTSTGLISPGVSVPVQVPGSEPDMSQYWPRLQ
Chain of Hypoxia-inducible factor 1-alpha (Homo sapiens) (Q16665 whole entry, looked up): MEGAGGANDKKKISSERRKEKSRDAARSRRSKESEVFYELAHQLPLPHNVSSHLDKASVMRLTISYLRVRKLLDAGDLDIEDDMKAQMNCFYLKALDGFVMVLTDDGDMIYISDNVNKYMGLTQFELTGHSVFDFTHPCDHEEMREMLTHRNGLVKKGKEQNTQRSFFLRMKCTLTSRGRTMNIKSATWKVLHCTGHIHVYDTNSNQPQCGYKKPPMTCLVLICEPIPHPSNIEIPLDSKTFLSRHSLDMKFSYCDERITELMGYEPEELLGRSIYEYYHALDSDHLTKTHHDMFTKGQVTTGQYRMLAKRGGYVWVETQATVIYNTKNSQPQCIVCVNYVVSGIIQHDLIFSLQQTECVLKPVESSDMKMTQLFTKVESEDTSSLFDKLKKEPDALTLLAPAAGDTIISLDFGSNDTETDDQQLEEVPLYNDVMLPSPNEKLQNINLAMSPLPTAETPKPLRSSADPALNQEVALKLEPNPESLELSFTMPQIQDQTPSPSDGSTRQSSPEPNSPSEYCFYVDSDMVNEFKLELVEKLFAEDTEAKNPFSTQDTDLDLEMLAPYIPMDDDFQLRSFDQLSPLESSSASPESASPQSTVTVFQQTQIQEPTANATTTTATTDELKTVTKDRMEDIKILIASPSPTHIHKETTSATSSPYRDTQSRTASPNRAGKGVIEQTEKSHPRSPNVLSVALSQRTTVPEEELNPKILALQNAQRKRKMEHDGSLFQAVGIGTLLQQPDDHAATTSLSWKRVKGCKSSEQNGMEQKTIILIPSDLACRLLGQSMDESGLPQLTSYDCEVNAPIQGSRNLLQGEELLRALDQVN

For the compound `C=CC(=C)CCCC(C)(C)OC(C)=O`, the compound was called inactive in assay [1], in [2], in assay [3], in [4], in assay [5] and in [6]. The outcome in [7], in [8], in [9], in [10], in assay [11] and in assay [12] was inactive. In addition, the compound was called inactive in [13], in assay [14], in [15] and in assay [16].
For the compound `CCOCCOCCOCC`, the outcome in [1], in [2], in assay [3], in assay [4], in [5] and in assay [17] was inactive. Moreover, the outcome in assay [7], in [18], in assay [19], in assay [8], in assay [9] and in [10] was inactive. The outcome in [11], in [12], in assay [13], in assay [14], in assay [15] and in assay [16] was inactive.
`CC(Oc1cc(Cl)ccc1Cl)C(=O)O` (stereo not given): the result in assay [1], in assay [2], in assay [3], in [4], in assay [5] and in assay [7] was inactive. In addition, the outcome in [18], in assay [19], in assay [10], in assay [11], in [12] and in assay [13] was inactive. Also, the call in [15] and in assay [16] was inactive. Moreover, the AC50 is 82.1 µM (active) in assay [8] and 100 µM (active) in assay [9].
Take `CCCCC(CC)COC(C)=O` (stereo not given): the result in assay [1], in assay [2], in assay [3], in assay [4], in assay [17] and in [6] was inactive. The compound was called inactive in assay [7], in assay [18], in [8], in assay [9], in [10] and in assay [11]. In addition, the compound was classed as inactive in assay [12], in assay [13], in assay [14], in [15] and in [16].
Regarding `Cc1cc(=O)oc2cc(N(C)C)ccc12`, the compound was classed as inactive in [1], in assay [2], in [3], in assay [4], in assay [17] and in [6]. In addition, the compound was classed as inactive in assay [7], in assay [19], in [8], in assay [9], in assay [10] and in assay [11]. Besides, the call in [12], in assay [14] and in assay [16] was inactive. Besides, the AC50 in assay [13] is 100 µM (active).
On to `C=Cc1ccc(C(C)(C)C)cc1`, for which the compound was called inactive in assay [2], in assay [3], in assay [4], in assay [5], in assay [17] and in [6]. In addition, the compound was called inactive in [7], in assay [18], in assay [19], in [9], in [10] and in assay [11]. Also, the compound was classed as inactive in assay [12], in [13], in assay [15] and in assay [16]. In assay [8], the AC50 was 27.4 µM (active).
Regarding `O=C1OC(=O)c2c(Br)c(Br)c(Br)c(Br)c21`, the outcome in assay [1], in assay [3], in [4], in assay [5], in [17] and in assay [6] was inactive. Besides, the call in assay [7], in assay [19], in assay [8], in [10], in assay [11] and in assay [12] was inactive. Besides, the compound was called inactive in assay [13], in assay [15] and in assay [16].
